Mdm2-MdmX inh: human Mdm2/MdmX binding inhibition; inhibition, % at 8 µM; O15151+Q00987; SaOS-2 split-luciferase Mdm2/MdmX complementation, luminescence; 3% of 330,000 active;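 active means inhibition of at least 50% at 8 µM in the primary screen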
CF NFkB block: cystic fibrosis NF-kB activation inhibition. inhibition, % at 5 µM. 0.86% of 360,000 active. KKLEB NF-kB-GFP reporter, PAF-induced, GFP fluorescence overnight;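 active means at least 50% inhibition at 5 µM, scaled per plate between neutral and stimulator controls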;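 further: PAF is a Pseudomonas aeruginosa culture filtrate used as stimulus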
Peg3 prom inh: Peg3 promoter activity inhibition; HeLa PEG-Prom luciferase reporter, luminescence, overnight; inhibition, % at 20 µM; 1.7% of 360,000 active; AID 588405;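 active means inhibition of at least 50% at 20 µM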
HIF-2a block: inhibitors of HIF-2a; 786-0 RCC cells HIF-2a reporter, luciferase luminescence, overnight; inhibition, % at 18.8 µM; AID 624352; 0.72% of 360,000 active;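 active means inhibition of the luminescence signal of 40% or more relative to plate controls, in a single-dose primary screen at 18.75 µM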
KKLEB tox: CF airway cell cytotoxicity counter-screen; KKLEB CF airway cells viability, ATPlite luminescence, overnight; hits give low values; cells stimulated with P. aeruginosa culture filtrate; AID 602141; 0.36% of 360,000 active; activity change (cytotoxicity), % at 5 µM;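 active means corrected activity change at or below -50% at 5 µM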
ABHD5 PLIN5 PPI: blocks binding of human ABHD5 to perilipin-5. Q00G26+Q8WTS1. 0.78% of 360,000 active. inhibition, % at 4 µM. AID 602281. Split G. princeps luciferase complementation, luminescence, 4 h;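 active means inhibition above the mean inhibition across every tested compound plus 3 SD, cut at about 22% in these data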
Mdm2 MdmX conf: human Mdm2/MdmX binding inhibition, confirmed. shares compounds with Mdm2-MdmX inh. luminescent assay. inhibition, % at 8 µM. 55% of 10,000 active; in the data active means inhibition above about 40%
Full FLuc ctr: counter-screen for Mdm2/MdmX inhibitors: full-length luciferase; shares compounds with Mdm2-MdmX inh; SaOS-2 full-length luciferase counterscreen, luminescence; inhibition, % at 8 µM; 77% of 6,200 active; AID 504607;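 active means mean inhibition at 8 µM reaching about 37%, which flags the compound as non-specific, limit read from the data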;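 further: p53-null SaOS-2 cells with luciferase driven by a doxycycline-inducible promoter; compound on cells about two nights before reading with doxycycline added after day one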
Each line names hits and unclear results; the compound was inactive in the other large screens (follow-up assays come after a bar, where shown). Most compounds without a hit are left out; they make up all but 4.6% or so of the library.

Cc1ccc(Oc2cc(NN3CCCCC3)c([N+](=O)[O-])cc2[N+](=O)[O-])c(Cl)c1	none
CCCNC(=O)c1ccccc1NC(=O)c1ccc2c(c1)NC(=O)C(C)S2 (configuration not stated)	Mdm2-MdmX inh 53 | Mdm2 MdmX conf 68 | Full FLuc ctr 72
O=C(O)c1c[nH]c2nccnc12	none (no result: Mdm2-MdmX inh)
O=c1ccc(N=Nc2ccccc2)ccc1O	none (no result: Mdm2-MdmX inh)
O=C(NC1CCCC1)c1ccc2nc(-c3ccco3)c(-c3ccco3)nc2c1	none
COc1ccc(NC(=O)CSc2nc(C3CC3)nc3ccccc23)c(OC)c1	none
COc1cc([C@@H]2c3cc4c(cc3[C@@H](O)[C@H]3COC(=O)[C@H]23)OCO4)cc(OC)c1O[Si](C)(C)C(C)(C)C	Mdm2-MdmX inh 71 | Mdm2 MdmX conf inactive | Full FLuc ctr 81
O=C(Nc1ccc(Cl)cc1)Nc1ccc(Cl)c(Cl)c1	Mdm2-MdmX inh 89.3 (no result: CF NFkB block, Peg3 prom inh, HIF-2a block, KKLEB tox, ABHD5 PLIN5 PPI) | Mdm2 MdmX conf 89.6 | Full FLuc ctr inactive
CCN(CC)CCNC(=O)c1ccc(NC(=O)c2cccc(S(=O)(=O)N3c4ccccc4CC3C)c2)cc1 (configuration not stated)	Mdm2-MdmX inh 80, Peg3 prom inh 86 | Mdm2 MdmX conf inactive
Cc1ccc(OCC(=O)Nc2ccc(O)c(-c3nc4ccccc4o3)c2)cc1	Mdm2-MdmX inh 92, CF NFkB block 70, Peg3 prom inh 52, KKLEB tox -61 | Mdm2 MdmX conf 47 | Full FLuc ctr 108
O=C(COc1ccc(Cl)cc1)NNC(=O)c1ccc2c(=O)n3c(nc2c1)CCC3	none
CC(Nc1nc(-c2ccc(F)cc2)cs1)c1nc2cc(Cl)c(N3CCCCC3)cc2n1CCOCCO (configuration not stated)	none
O=C1C=C(N2CCOCC2)c2cccc3cccc1c23	none (no result: Mdm2-MdmX inh)
CN(C)c1ccc(/C=C/c2cc[n+](C)cc2)cc1	none
O=C(CCC1CCCCC1)Nc1ccccc1C(=O)N1CCOCC1	none
Cn1cc(C(=O)N/N=C/c2ccc3c(c2)OCO3)c2ccccc21	Mdm2-MdmX inh 65.9 | Mdm2 MdmX conf 44.0 | Full FLuc ctr 64.1
O=c1c2ccccc2nc2sc(Nc3cccc(Cl)c3)nn12	Mdm2-MdmX inh 73 | Mdm2 MdmX conf inactive
CCc1nn(CC(=O)NC(C)CCc2ccccc2)c(=O)c2cc3cc(F)ccc3n12 (configuration not stated)	Mdm2-MdmX inh 55 | Mdm2 MdmX conf inactive
CCc1ccc2c(c1)C1(C(=O)N2)N2CCCC2C(C(=O)c2ccc3ccccc3c2)C12C(=O)Nc1ccccc12 (configuration not stated)	Mdm2-MdmX inh 91, Peg3 prom inh 104 | Mdm2 MdmX conf inactive | Full FLuc ctr 91
Cc1cc(C)nc(NC(=S)Nc2cccc(Cl)c2Cl)c1	none
N#CC1=C(N)OC2=C(CCc3ccccc32)C1c1ccccc1 (configuration not stated)	Mdm2-MdmX inh 74 | Mdm2 MdmX conf 52 | Full FLuc ctr 143
COc1ccc(-c2nc(-c3ccc(NC(=O)c4ccc(Br)o4)cc3)no2)cc1OC	Mdm2-MdmX inh 78, Peg3 prom inh 54 | Mdm2 MdmX conf inactive
CC(C)CNC(=O)C1(C)CCCN1Cc1ccccc1OC(F)F (configuration not stated)	none (no result: Mdm2-MdmX inh)
Cc1oc(-c2cccc(Cl)c2)nc1CN1CCC(C(=O)NC2CC2)CC1	none
COc1ccc(-c2nn3c(-c4ccccc4)nnc3s2)cc1	none
COc1ccc(C(=O)Nc2ccc(N3CCCCCC3)cc2)cc1S(=O)(=O)N1CCOCC1	none
COc1cc(/C=C2\SC(=Nc3ccc(O)cc3)NC2=O)cc(OC)c1OC	Mdm2-MdmX inh 52 (no result: CF NFkB block, Peg3 prom inh, HIF-2a block, KKLEB tox, ABHD5 PLIN5 PPI) | Mdm2 MdmX conf 65 | Full FLuc ctr inactive
Cc1ccc(/C=C2\SC(=S)N(CCCC(=O)Nc3cccnc3)C2=O)cc1	Mdm2-MdmX inh 92, HIF-2a block 70 | Mdm2 MdmX conf 72 | Full FLuc ctr inactive
CCOC(=O)CSc1[nH]c2cc(OC)ccc2c1[N+](=O)[O-]	none
Cc1c2cnn(CC(=O)N3CCOCC3)c(=O)c2c(C)n1Cc1ccc(F)cc1	none (no result: Mdm2-MdmX inh)

Compound activity from PubChem BioAssay.
